# Results: PubChem BioAssay
# “And” between values parts separate entries of the source, which are not always exact repeats. Identical values can stand only once. For some assays here: Results with a measured potency or affinity are listed apart. The source made the active and inactive calls.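 Rule for the calls, unless noted: active = compounds whose cell count with miR-34 switched on is under 0.7 times the count with it off; inactive = the rest.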
# Legend:
# [1] = compounds altering circadian rhythm period length – cell-based, LOPAC library, luminescence reporter (AID 2774; call rule not given here;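 note: values are relative to mean of DMSO wells on each plate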); conditions: circadian reporter cells, at 7 µM, actives lie on both sides
# [2] = test system: Hepatitis C virus NS3 helicase; test: blockers of NS3h binding to ssDNA – biochemical, fluorescence polarization, LOPAC1280 library, primary screen (AID 687035; in the data active = inhibition above about 37%); conditions: Purified HCV NS3 helicase, Cy5-dT15 ssDNA binding fluorescence polarization; stronger effect = higher value; concentration not given here
# [3] = compounds altering Cy5-DNA-NS3h complex signal – biochemical, LOPAC1280, artefact control for HCV NS3 helicase inhibitor project (AID 687037; call rule not given here); conditions: Cy5-DNA-NS3h complex fluorescence interference counterscreen
# [4] = EMT-state selective cytotoxicity in co-culture – imaging, PC-3E GFP, TEM4-18 mCherry, primary screen (AID 1345086;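 active = compounds killing one labelled cell type while sparing the other, by normalised counts and ratio limits, not self-fluorescent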;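 for all read-outs here: cells exposed to compound for 72 h before imaging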;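 for red/green cell ratio (normalised): normalised mesenchymal count divided by normalised epithelial count so high means epithelial killing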); conditions: PC-3E GFP / TEM4-18 mCherry co-culture, imaging cell counts, at 1 µM; for red/green cell ratio (normalised): actives lie on both sides, counts scaled to control wells, 1 = unselective
# [5] = viability loss with induced miR-34 in A549 – imaging, A549 dox-inducible miR-34, nuclei and caspase counts, primary screen (AID 1347080); conditions: A549 miR-34 inducible, Hoechst nuclei count, 48 h
# [6] = blockers of cellular phospholipid synthesis – cell-based, LOPAC library, screen 4, primary screen (AID 1347384; call rule not given here); conditions: animal cells, phospholipid biosynthesis inhibition screen; at 10 µM
# [7] = biological target: Mitogen-activated protein kinase 7 (Homo sapiens) (UniProt Q13164); test: Gal4-ERK5 driven luciferase induction – cell-based, HTS, primary screen (AID 1508626;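 active = luciferase signal above three times the same-plate solvent-only control wells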;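 note: luciferase driven by Gal4-ERK5 fusion binding five Gal4 sites before minimal TATA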); conditions: HeLa Gal4-ERK5 transactivation, 18 h, at 5 µM, stronger effect = higher value
# [8] = galactose survival enhancers in mitochondrial complex I cybrids – cell-based, galactose medium, ATP luminescence, primary screen (AID 1645843;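 active = z-score of at least 1.8 in each of two replicates, scored against plate mean and spread of sample wells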;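 note: positive z means more ATP and so rescue of galactose-driven cybrid death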); conditions: complex I mutant cybrid cells, 72 h, stronger effect = higher value
# [9] = P. berghei load reduction in hepatocytes – cell-based, HepG2, luciferase luminescence, HepG2 viability, primary screen (AID 624349; in the data active = parasite load remaining mostly below about 12%, no sharp cut-off; inactive = mostly above about 10%;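 note: 100% = mean of DMSO negative control wells on the same plate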); conditions: P. berghei liver stage in HepG2, luciferase luminescence, concentration not given here; parasite load remaining: stronger effect = lower value; viability: measured here: HepG2 viability without parasites
# [10] = MELAS cybrid and Rieske KO viability enhancers – cell-based, MELAS cybrids, Rieske KO mouse fibroblasts, CellTiter-Glo, primary screen (AID 1508586;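 active = mean z-score across replicates of 1.96 or higher in either the MELAS or the Rieske mutant cell line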;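 note: z relative to plate mean and SD of compound and empty wells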); conditions: low glucose
# [11] = biological target: NAD(+) hydrolase SARM1 (Homo sapiens) (UniProt Q6SZW1); test: blocking NAD cleavage by SARM1 SAM-TIR – cell lysate, NAD-Glo luminescence (AID 1508614;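 active = compound whose remaining NAD level is above about 45 nM, limit read from the data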;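 note: higher remaining NAD means stronger inhibition of SARM1 NADase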); conditions: SAM-TIR HEK293T lysate NADase, at 1 µM, stronger effect = higher value
# [12] = blockers of polyQ-driven CASP3 activation – cell-based (AID 1583); conditions: polyglutamine-induced caspase-3 activation, cell assay; stronger effect = higher value;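 tested at 10 µM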
# [13] = yeast 75Q aggregation reduction – 75Q-TubU reporter (AID 1593); conditions: Yeast 75Q polyglutamine aggregation reporter
# [14] = restoration of touch response, mutant HTT neurons – whole organism, C. elegans mechanosensory neurons, N-terminal huntingtin (AID 1599); conditions: C. elegans polyQ-huntingtin mechanosensory neurons, stronger effect = higher value
# [15] = blockers of cytochrome c efflux from mitochondria – biochemical, purified mitochondria (AID 1603); conditions: stronger effect = lower value;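 note: mouse liver mitochondria challenged with calcium chloride; signal normalized to the plate average as 100%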
# [16] = polyglutamine aggregate formation blockers (AID 1604); conditions: polyglutamine-induced protein aggregation inhibition assay; stronger effect = higher value; tested at 2.5 µM
# [17] = glutamate transport activators, MN-1 cells, MN-1 cell line (AID 1612); conditions: MN-1 motor neuron cells, stronger effect = higher value;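 note: tested at 1 µM final; 0% = mean of DMSO vehicle wells on each plate; positive means more glutamate uptake than control and negative means less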
# [18] = 75Q-TubH aggregate inhibition, S. cerevisiae, yeast (AID 1616); conditions: S. cerevisiae 75Q-TubH polyglutamine aggregation suppression; stronger effect = higher value
# [19] = GFP-Q80 aggregate reduction, neuronal-like cells, cell-based, NGF-treated PC12, GFPQ80 (AID 1614); conditions: PC12 NGF-treated GFP-polyQ80 inclusion reduction;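 note: lower means fewer inclusions and 0 means no inclusions at all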
# [20] = compounds altering viability of human ES cells (AID 493140; call rule not given here;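 note: cells exposed to compounds for four days before counting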); conditions: human embryonic stem cell survival screen; stronger effect = higher value
# [21] = measured here: epithelial PC-3E GFP cell survival
# [22] = measured here: mesenchymal TEM4-18 mCherry cell survival
# [23] = stronger effect = lower value, cell number ratio, induced over uninduced
# [24] = measured here: relative caspase fold change +Dox/-Dox
# [25] = measured here: total cells with miR-34 induction, stronger effect = lower value
# [26] = measured here: total cells without miR-34 induction
# [27] = MELAS cybrid survival, CellTiter-Glo 48 h, stronger effect = higher value
# [28] = Rieske KO mouse fibroblast survival, CellTiter-Glo 72 h
# Chain of NAD(+) hydrolase SARM1 (Homo sapiens) (Q6SZW1 whole entry, looked up): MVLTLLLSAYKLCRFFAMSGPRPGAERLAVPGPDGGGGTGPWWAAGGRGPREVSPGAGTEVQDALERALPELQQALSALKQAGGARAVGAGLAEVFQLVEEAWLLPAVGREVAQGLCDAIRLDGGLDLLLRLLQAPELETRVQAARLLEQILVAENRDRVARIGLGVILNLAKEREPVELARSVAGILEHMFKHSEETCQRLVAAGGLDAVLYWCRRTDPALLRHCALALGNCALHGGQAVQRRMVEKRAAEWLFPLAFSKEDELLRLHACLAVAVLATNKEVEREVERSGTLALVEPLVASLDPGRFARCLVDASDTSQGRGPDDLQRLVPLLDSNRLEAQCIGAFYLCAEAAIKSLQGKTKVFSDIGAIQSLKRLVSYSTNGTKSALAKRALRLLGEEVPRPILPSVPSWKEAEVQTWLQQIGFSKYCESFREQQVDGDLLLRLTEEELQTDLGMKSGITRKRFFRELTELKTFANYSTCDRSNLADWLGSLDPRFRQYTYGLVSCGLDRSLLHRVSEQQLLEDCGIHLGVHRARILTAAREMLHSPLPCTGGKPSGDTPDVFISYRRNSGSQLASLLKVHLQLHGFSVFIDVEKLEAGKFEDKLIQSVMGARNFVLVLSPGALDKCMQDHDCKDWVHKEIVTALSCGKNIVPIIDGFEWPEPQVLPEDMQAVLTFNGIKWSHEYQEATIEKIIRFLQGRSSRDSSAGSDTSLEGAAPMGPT
# Chain of Mitogen-activated protein kinase 7 (Homo sapiens) (Q13164 whole entry, looked up, the tested form may be a part): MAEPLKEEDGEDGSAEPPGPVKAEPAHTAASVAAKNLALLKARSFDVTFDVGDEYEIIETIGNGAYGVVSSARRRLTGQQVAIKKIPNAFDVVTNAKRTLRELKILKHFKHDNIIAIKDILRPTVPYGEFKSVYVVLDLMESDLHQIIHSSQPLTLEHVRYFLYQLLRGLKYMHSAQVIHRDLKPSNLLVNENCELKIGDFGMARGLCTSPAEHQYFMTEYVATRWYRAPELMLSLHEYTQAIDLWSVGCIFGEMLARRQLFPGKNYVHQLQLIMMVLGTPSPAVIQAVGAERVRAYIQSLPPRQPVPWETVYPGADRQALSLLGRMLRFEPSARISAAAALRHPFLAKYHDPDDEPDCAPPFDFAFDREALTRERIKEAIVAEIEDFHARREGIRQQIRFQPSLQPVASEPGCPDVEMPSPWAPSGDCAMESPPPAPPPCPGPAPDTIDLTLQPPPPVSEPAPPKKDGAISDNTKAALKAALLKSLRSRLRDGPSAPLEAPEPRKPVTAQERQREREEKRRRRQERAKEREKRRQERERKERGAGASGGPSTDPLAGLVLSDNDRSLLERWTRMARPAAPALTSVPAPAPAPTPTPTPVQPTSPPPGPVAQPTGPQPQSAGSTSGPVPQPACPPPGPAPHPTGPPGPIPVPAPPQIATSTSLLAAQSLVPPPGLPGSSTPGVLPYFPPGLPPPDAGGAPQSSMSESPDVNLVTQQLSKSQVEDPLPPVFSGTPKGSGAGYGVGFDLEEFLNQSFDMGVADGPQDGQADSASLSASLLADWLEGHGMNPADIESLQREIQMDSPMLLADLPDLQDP
structure (smiles),measurement,setting,value
O=C(O)C1=CC(=C(c2ccc(O)c(C(=O)O)c2)c2ccc(O)c(C(=O)O)c2)C=CC1=O,period change,[1],-0.145 h (inactive)
same,inhibition,[2],96% (active)
same,fluorescence ratio (interference),[3],1 (inactive)
same,red/green cell ratio (normalised),[4],1.1 (inactive)
same,normalised cell number,[4]; [21],1.19
same,normalised cell number,[4]; [22],1.31
same,fold change,[5]; [23],1.06 (inactive)
same,fold change,[5]; [24],1.49
same,cell count,[5]; [25],8760
same,cell count,[5]; [26],8290
same,outcome,[6],inactive
same,luciferase signal,[7],12 AU (inactive)
same,z-score,[8],5.43 (active)
Cc1cc(-n2c(=O)[nH]c(=O)n(C)c2=O)ccc1Oc1ccc(SC(F)(F)F)cc1,parasite load remaining,[9],24.3% (inactive)
same,viability,[9],72%
same,red/green cell ratio (normalised),[4],0.98 (inactive)
same,normalised cell number,[4]; [21],1.07
same,normalised cell number,[4]; [22],1.05
same,fold change,[5]; [23],0.875 (inactive) and 0.912 (inactive)
same,fold change,[5]; [24],1.01 and 1.07
same,cell count,[5]; [25],7860 and 10300
same,cell count,[5]; [26],8980 and 11300
same,z-score,[10]; [27],-0.0992 (inactive) and -0.247 (inactive) and 0.135 (inactive)
same,z-score,[10]; [28],-0.203 and -0.144 and -0.234
same,remaining NAD,[11],10 nM (inactive)
same,luciferase signal,[7],136 AU (inactive)
same,z-score,[8],0.65 (inactive)
CO[C@@]12[C@@H]3NC3CN1C1=C(C(=O)C(N)=C(C)C1=O)[C@@H]2COC(N)=O (stereo not given in full),inhibition,[12],-29.8%
same,score,[13],2
same,rescue above control,[14],0
same,cytochrome c release ratio,[15],1
same,inhibition of aggregation,[16],29.2%
same,glutamate uptake change,[17],0.5%
same,aggregation suppression score,[18],1.38
same,parasite load remaining,[9],0.12% (inactive)
same,viability,[9],22.5%
same,red/green cell ratio (normalised),[4],1.09 (inactive)
same,normalised cell number,[4]; [21],1.03
same,normalised cell number,[4]; [22],1.13
same,fold change,[5]; [23],0.986 (inactive)
same,fold change,[5]; [24],0.958
same,cell count,[5]; [25],1840
same,cell count,[5]; [26],1870
O=C(O)c1ccccc1Nc1ccccc1,period change,[1],-0.04 h (inactive)
same,inhibition,[2],0% (inactive)
same,fluorescence ratio (interference),[3],0.9 (inactive)
same,red/green cell ratio (normalised),[4],0.96 (inactive)
same,normalised cell number,[4]; [21],1.09
same,normalised cell number,[4]; [22],1.05
same,fold change,[5]; [23],1.06 (inactive) and 0.981 (inactive)
same,fold change,[5]; [24],2.67 and 0.812
same,cell count,[5]; [25],10300 and 5440
same,cell count,[5]; [26],9720 and 5550
same,outcome,[6],inactive
same,luciferase signal,[7],24 AU (inactive)
same,z-score,[8],2.06 (active)
CCCCC[C@H](CC(=O)NO)C(=O)N[C@H](C(=O)N1CCC[C@H]1CO)C(C)C,inhibition,[12],-22.9%
same,score,[13],1.1
same,rescue above control,[14],7.47
same,cytochrome c release ratio,[15],0.78
same,inhibition of aggregation,[16],14.3%
same,glutamate uptake change,[17],9.77%
same,inclusion score,[19],2
same,aggregation suppression score,[18],1.26
same,period change,[1],-0.03 h (inactive)
same,inhibition,[2],0% (inactive)
same,fluorescence ratio (interference),[3],1.1 (inactive)
same,red/green cell ratio (normalised),[4],0.91 (inactive)
same,normalised cell number,[4]; [21],1.02
same,normalised cell number,[4]; [22],0.93
same,fold change,[5]; [23],2.17 (inactive)
same,fold change,[5]; [24],1.05
same,cell count,[5]; [25],6800
same,cell count,[5]; [26],3130
same,outcome,[6],inactive
same,luciferase signal,[7],192 AU (inactive)
same,z-score,[8],2.42 (inactive)
COc1cc([C@@H]2c3cc4c(cc3[C@H](O)C3COC(=O)[C@@H]32)OCO4)cc(OC)c1OC (stereo not given in full),period change,[1],0.2 h (inactive)
same,inhibition,[2],-3% (inactive)
same,fluorescence ratio (interference),[3],1 (inactive)
same,red/green cell ratio (normalised),[4],1.07 (inactive)
same,normalised cell number,[4]; [21],0.17
same,normalised cell number,[4]; [22],0.18
same,fold change,[5]; [23],0.98 (inactive)
same,fold change,[5]; [24],1.04
same,cell count,[5]; [25],1670
same,cell count,[5]; [26],1710
same,outcome,[6],inactive
same,z-score,[8],-0.545 (inactive)
CN1CCN(C(c2ccccc2)c2ccc(Cl)cc2)CC1 (stereo not given),inhibition,[12],9.79%
same,score,[13],1.32
same,rescue above control,[14],0
same,cytochrome c release ratio,[15],1.15
same,inhibition of aggregation,[16],65.4%
same,glutamate uptake change,[17],11.5%
same,aggregation suppression score,[18],0.963
same,survival,[20],1.83 (inactive)
same,parasite load remaining,[9],76% (inactive) and 58.1% (inactive)
same,viability,[9],93.1% and 88.3%
same,red/green cell ratio (normalised),[4],1.15 (inactive)
same,normalised cell number,[4]; [21],1.09
same,normalised cell number,[4]; [22],1.26
same,fold change,[5]; [23],0.825 (inactive) and 0.923 (inactive)
same,fold change,[5]; [24],1.22 and 0.572
same,cell count,[5]; [25],7440 and 10400
same,cell count,[5]; [26],9010 and 11300
same,z-score,[10]; [27],0.513 (inactive)
same,z-score,[10]; [28],1.23
same,remaining NAD,[11],10 nM (inactive)
same,luciferase signal,[7],100 AU (inactive)
O=C(O)[C@H]1/C(=C/CO)O[C@@H]2CC(=O)N21,parasite load remaining,[9],50.6% (inactive)
same,viability,[9],103%
same,red/green cell ratio (normalised),[4],1.31 (inactive)
same,normalised cell number,[4]; [21],0.86
same,normalised cell number,[4]; [22],1.13
same,fold change,[5]; [23],0.901 (inactive)
same,fold change,[5]; [24],3.53
same,cell count,[5]; [25],11900
same,cell count,[5]; [26],13200
same,z-score,[10]; [27],-0.304 (inactive)
same,z-score,[10]; [28],-1.19
same,remaining NAD,[11],10 nM (inactive)
same,luciferase signal,[7],76 AU (inactive)
CN(C)CC(c1ccc(O)cc1)C1(O)CCCCC1 (stereo not given),red/green cell ratio (normalised),[4],1 (inactive)
same,normalised cell number,[4]; [21],0.79
same,normalised cell number,[4]; [22],0.79
same,fold change,[5]; [23],0.982 (inactive) and 0.891 (inactive) and 0.889 (inactive)
same,fold change,[5]; [24],0.639 and 1.05 and 1.37
same,cell count,[5]; [25],9600 and 8680
same,cell count,[5]; [26],9780 and 9740 and 9750
same,z-score,[10]; [27],-0.237 (inactive) and -0.203 (inactive)
same,z-score,[10]; [28],-0.123 and -0.139
same,remaining NAD,[11],10 nM (inactive)
CC1(C)S[C@@H]2[C@H](NC(=O)COc3ccccc3)C(=O)N2[C@H]1C(=O)O,inhibition,[12],4.98%
same,score,[13],1.39
same,rescue above control,[14],1.16
same,cytochrome c release ratio,[15],0.65
same,inhibition of aggregation,[16],70.1%
same,glutamate uptake change,[17],-6.22%
same,inclusion score,[19],2
same,aggregation suppression score,[18],0.899
same,parasite load remaining,[9],89.7% (inactive) and 64.4% (inactive) and 28.3% (inactive)
same,viability,[9],71.1% and 91.3% and 70.5%
same,red/green cell ratio (normalised),[4],1.2 (inactive)
same,normalised cell number,[4]; [21],0.81
same,normalised cell number,[4]; [22],0.98
same,fold change,[5]; [23],0.943 (inactive) and 0.879 (inactive)
same,fold change,[5]; [24],0.921 and 0.998
same,cell count,[5]; [25],11800 and 10100
same,cell count,[5]; [26],12500 and 11500
same,z-score,[10]; [27],0.0944 (inactive)
same,z-score,[10]; [28],0.173
same,remaining NAD,[11],10 nM (inactive)
same,luciferase signal,[7],64 AU (inactive)
same,z-score,[8],0.895 (inactive)
